Assay results as given in PubChem BioAssay (NCI).
This is part of a sample that, as a whole, favours compounds with a hit. Of some 83,000 tested, about 20% had one in any assay.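 Cells were grown in 96-well plates and exposed to the test compound at a single concentration for 48 hours; results are reported as percent growth, with values below 10 considered active.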

Experiments:
Assay in all cases: NCI-60 one-dose screen, 48 h (100 = growth as untreated, 0 = no growth, -100 = all killed)
Details in all cases: 10 µM unless noted
SR leukemia = system: SR leukemia
RPMI-8226 leukemia = system: RPMI-8226 leukemia
OVCAR-8 ovarian = system: OVCAR-8 ovarian
OVCAR-5 ovarian = system: OVCAR-5 ovarian
OVCAR-4 ovarian = system: OVCAR-4 ovarian
SK-OV-3 ovarian = system: SK-OV-3 ovarian
IGROV1 ovarian = system: IGROV1 ovarian
OVCAR-3 ovarian = system: OVCAR-3 ovarian
HS 578T breast = system: HS 578T breast
NCI/ADR-RES ovarian = system: NCI/ADR-RES ovarian
T-47D breast = system: T-47D breast
BT-549 breast = system: BT-549 breast
MDA-MB-435 melanoma = system: MDA-MB-435 melanoma
SW-620 colon = system: SW-620 colon
MCF7 breast = system: MCF7 breast
HCT-116 colon = system: HCT-116 colon
HCC-2998 colon = system: HCC-2998 colon
KM12 colon = system: KM12 colon
MOLT-4 leukemia = system: MOLT-4 leukemia

Measured: growth

O=C(CC1(O)C(=O)Nc2ccccc21)c1ccc(C(=O)NCC2CCC3(CC2)OOC2(CCCCC2)OO3)cc1 (stereo not drawn)
inactive: SR leukemia 10.8% | RPMI-8226 leukemia 48.1% | OVCAR-8 ovarian 45.3% | OVCAR-5 ovarian 106% | OVCAR-4 ovarian 71.9% | SK-OV-3 ovarian 81.2% | IGROV1 ovarian 41% | OVCAR-3 ovarian 74.1% | HS 578T breast 91.9% | NCI/ADR-RES ovarian 86.9% | T-47D breast 31.8% | BT-549 breast 80.1% | MDA-MB-435 melanoma 81.6% | SW-620 colon 86.4% | MCF7 breast 62.9% | HCT-116 colon 65.9% | HCC-2998 colon 106% | KM12 colon 77.4%

O=C1CNC(c2ccccc2)c2cc(Cl)ccc2N1 (stereo not drawn)
inactive: SR leukemia 88.8% | RPMI-8226 leukemia 109% | OVCAR-8 ovarian 99.7% | OVCAR-5 ovarian 113% | OVCAR-4 ovarian 112% | SK-OV-3 ovarian 98.2% | IGROV1 ovarian 100% | OVCAR-3 ovarian 98% | HS 578T breast 109% | NCI/ADR-RES ovarian 100% | T-47D breast 88.4% | BT-549 breast 122% | MDA-MB-435 melanoma 108% | SW-620 colon 97.2% | MCF7 breast 97.8% | HCT-116 colon 97% | HCC-2998 colon 106% | KM12 colon 91.2%

CN(C)C(=O)Oc1ccccc1-c1ccccc1
inactive: MOLT-4 leukemia 89.9% | OVCAR-8 ovarian 100% | OVCAR-5 ovarian 109% | OVCAR-4 ovarian 128% | SK-OV-3 ovarian 100% | IGROV1 ovarian 113% | OVCAR-3 ovarian 108% | HS 578T breast 113% | NCI/ADR-RES ovarian 102% | T-47D breast 93.3% | BT-549 breast 90.7% | MDA-MB-435 melanoma 112% | SW-620 colon 109% | MCF7 breast 105% | HCT-116 colon 111% | HCC-2998 colon 96.1% | KM12 colon 103%
